From PubChem BioAssay (NCI)
The panel holds about 83,000 compounds, 20% with a hit somewhere; the sample as a whole holds those more often.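 Note: values are percent growth. 100 is the growth of untreated cells, values between 100 and 0 indicate rising inhibition; between -100 and 0 indicates cell death.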 A number with no mark means an inactive call. Active and inactive are the calls of the source. Rule for the calls: active = growth percent below 10; inactive = the rest.

Experiments:
Assay in all cases: NCI-60 one-dose screen, 48 h (100 = growth as untreated, 0 = no growth, -100 = all killed)
Settings in all cases: 10 µM unless noted
DU-145 prostate = system: DU-145 prostate
K-562 leukemia = system: K-562 leukemia
MALME-3M melanoma = system: MALME-3M melanoma
MDA-MB-231 breast = system: MDA-MB-231 breast
RXF 393 renal = system: RXF 393 renal
SF-268 CNS = system: SF-268 CNS
SF-295 CNS = system: SF-295 CNS
SF-539 CNS = system: SF-539 CNS
UACC-257 melanoma = system: UACC-257 melanoma
M14 melanoma = system: M14 melanoma

Compound	growth (DU-145 prostate)	growth (K-562 leukemia)	growth (MALME-3M melanoma)	growth (MDA-MB-231 breast)	growth (RXF 393 renal)	growth (SF-268 CNS)	growth (SF-295 CNS)	growth (SF-539 CNS)	growth (UACC-257 melanoma)	growth (M14 melanoma)
Cc1ccccc1Nc1nc(SC(C)C)nc(-c2ccccc2)c1C#N	76.6%	46.3%	66.3%	67.9%	28.1%	57%	23.8%	28.1%	107%	77.2%
C#Cc1cc(OC)c(C(=O)Nc2ccc(F)cc2C(=O)Nc2cccc(S(=O)(=O)C(F)(F)F)c2)cn1	46.8%	5.65% (active)	-33.4% (active)	-24.4% (active)	-1.43% (active)	-38.1% (active)	-83.2% (active)	-87.1% (active)	55.7%	16.7%
C#C[C@]1(O)CC[C@H]2[C@@H]3CC=C4c5sc(NCc6ccccc6)nc5CC[C@]4(C)[C@H]3CC[C@@]21C	71%	1.46% (active)	43.6%	48.4%	-36% (active)	47.5%	-57.6% (active)	-39.9% (active)	-10% (active)	21.4%
C/C(=C(/C)C1CC1CCNC1CCC(NC(=O)OC(C)(C)C)CC1)c1ccccc1 (stereo not given)	84.6%	0.99% (active)	36.6%	72.9%	42.7%	84.7%	77.8%	63.5%	55.4%	21.3%
O=C(Nc1cccc(C(F)(F)F)c1)N1CCN(c2cc(-c3cn(-c4ccccc4)nc3-c3cccc(O)c3)ccn2)CC1	61.2%	30.6%	46.3%	54%	46.7%	59.4%	22.8%	54.7%	67.6%	41.2%
Cc1cc2nc3c4cc(C#N)ccc4n(CCN(C)C)c3nc2cc1C	5.75% (active)	3.51% (active)	-68% (active)	8.68% (active)	-62.1% (active)	-7.74% (active)	-4.33% (active)	-15.2% (active)	-25.5% (active)	-83.3% (active)
CN1CCN(c2ccc(Nc3nc(NCCCNS(=O)(=O)c4ccc(F)cc4)c4sccc4n3)cc2)CC1	72.6%	10.4%	-66.2% (active)	43.2%	36.5%	60.3%	32.4%	-76% (active)	-28.6% (active)	-21.3% (active)
Cn1cc(-c2nn3cc(-c4ccncc4)nc3s2)c2cc(F)ccc21	90.8%	19.7%	65.5%	63.3%	88%	94.8%	96.7%	87%	111%	93.4%
Brc1cccc(-c2cc(-c3cnc4c(c3)OCCO4)n[nH]2)c1	70.4%	16.6%	37%	68.8%	47.9%	76.5%	51.5%	47.6%	73.2%	27.1%
CCCCOc1ccc(S(=O)(=O)N2CCN(c3nc(C)cc(N4CCOCC4)n3)CC2)cc1	16.6%	44.3%	107%	3.79% (active)	85%	3.91% (active)	-22.5% (active)	75.9%	-47.2% (active)	-15.9% (active)
CCN(CC)S(=O)(=O)c1ccc(-c2nc(C(Cl)Cl)nc3cc(-c4ccc(F)cc4)nn23)cc1	16%	34.6%	57.6%	1.34% (active)	-30.2% (active)	48.5%	32.6%	18.4%	67.7%	47.1%
C=C(C)[C@@H]1CC[C@]2(C(=O)NC3CCCCC3)CC[C@]3(C)[C@H](CC[C@@H]4[C@@]5(C)CC[C@H](N)C(C)(C)[C@@H]5CC[C@]43C)[C@@H]12	105%	-34.7% (active)	95.3%	108%	93.7%	91.6%	103%	98.5%	105%	103%
CC(=O)Nc1ccccc1-c1nc2ccccc2s1	110%	113%	106%	99.2%	103%	101%	103%	100%	107%	103%
COc1ccc2c(c1)C=CC1(O2)Oc2ccc(OC)cc2C=C1C (stereo not given)	34.1%	8.41% (active)	55.2%	2.14% (active)	-12.3% (active)	54.4%	7.92% (active)	-11% (active)	73%	3.03% (active)
CCOC(=O)c1cccc(NC2=C(Cl)C(=O)c3nc(C)ccc3C2=O)c1	108%	15.6%	96.3%	89.8%	97.8%	96.2%	113%	104%	82%	96.4%
O=C(Nc1ccc(N=Cc2c(O)[nH]c3ccccc23)cc1)Nc1ccc(S(=O)(=O)Nc2ncccn2)cc1	110%	98%	112%	107%	122%	109%	101%	105%	103%	104%
C#C[C@]1(O)CC[C@H]2[C@@H]3CC=C4c5sc(Nc6cc(Cl)ccc6OC)nc5CC[C@]4(C)[C@H]3CC[C@@]21C	19.1%	4.32% (active)	12.1%	43.6%	-74.9% (active)	24.6%	-62.4% (active)	-22.1% (active)	-16.3% (active)	-51.7% (active)
